Source: PubChem BioAssay
TGFb inhibitor – blocks TGF-b signaling; HepG2 CAGA-GFP TGF-b/SMAD3 reporter, GFP fluorescence, 18 h; TGF-beta stimulated, 500 pg/mL final; Potency, µM (series often up to 46.1 µM), without a hit: at the highest dose activity, negative = inhibition, hits mostly inhibitors; 1.2% of 410,000 active; note: potency is the fitted concentration of half-maximal effect; % is set by controls: 0 for no effect and ±100 for the full control effect; nearly all actives have a fitted effect of over 65% in size
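HEPG2 CAGA-GFP, 1000 cells/well; 2 h settle, 37 C; cpd via pin tool; TGF-b 500 pg/mL final; 18 h, 37 C; GFP imaging ex488/em500-530; %Activity normalised to -TGF-b and +DMSO controls; CRC fit, curve class.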
IL-1B inflam inh – inhibitors of inflammasome signaling (IL-1 beta secretion); THP-1 LPS/ATP IL-1B secretion, AlphaLISA, 16 h; stronger effect = lower value; activity change, % at 57.5 µM; 4.7% of 360,000 active; AID 743279; in the data active = activity change below about -50%; inconclusive = mostly about -30% to -49%; note: % is set by controls: 0 for no effect and ±100 for the full control effect
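THP-1 cells pretreated 1 hr with compounds (up to 57.5 uM final), then stimulated with LPS (250 ng/mL final) plus ATP (1.25 mM final); secreted IL-1B measured by AlphaLISA after 16 hr, decreased signal indicating inhibition.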
HepG2 viability – counter-screen for TGF-b inhibitors: cytotoxicity in HepG2 cells. HepG2 CAGA-GFP viability, ATP luminescence, 18 h. Potency, µM (doses to about 46.1 µM), for inactives: at the top dose activity change, negative = cytotoxicity, actives largely listed as cytotoxic. 0.76% of 410,000 active. AID 588856; note: potency is the fitted concentration of half-maximal effect
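CellTiter-Glo luminescence gave cytotoxicity after 18 hours at 37 degrees C. The cells were HepG2 CAGA-GFP in 1% FBS DMEM, stimulated with 500 pg/mL TGF-beta after compound addition. %Activity was normalised to no-cell wells (complete cell-killing) and DMSO (no toxicity), and curves were fitted and classified.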
DT40 TDP1 no CPT – qHTS for Inhibitors of human tyrosyl-DNA phosphodiesterase 1 (TDP1): qHTS in cells in absence of CPT. DT40 Tdp1-/- hTDP1 cells, no CPT, ATP luminescence, 48 h. 15% of 420,000 active. AID 686978, 2013. Potency, µM (titrated, usually from 46.2 µM), for the others: top-dose activity change, negative = growth inhibition, most hits filed as inhibitors; note: potency is the fitted concentration of half-maximal effect; % is set by controls: 0 for no effect and ±100 for the full control effect; nearly all actives have a fitted effect of over 55% in size
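Chicken DT40 Tdp1-/- cells complemented with human TDP1, screened without camptothecin (DMSO vehicle only), 400 cells/well. Compounds pin-transferred, cells incubated at 37 °C for at least 48 hr. Growth read as ATP-dependent luminescence (CellTiter-Glo, 30 min at RT).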
TDP1 block – blocks human tyrosyl-DNA phosphodiesterase 1 | recombinant TDP1, AlphaScreen DNA substrate cleavage | Potency, µM (doses to about 130 µM), for inactives: at the highest dose activity change, negative = inhibition, most hits filed as inhibitors | 0.28% of 350,000 active; note: potency is the fitted concentration of half-maximal effect; % is set by controls: 0 for no effect and ±100 for the full control effect; nearly all actives have a fitted effect of over 40% in size
Target sequence (Q9NUW8 whole entry, looked up): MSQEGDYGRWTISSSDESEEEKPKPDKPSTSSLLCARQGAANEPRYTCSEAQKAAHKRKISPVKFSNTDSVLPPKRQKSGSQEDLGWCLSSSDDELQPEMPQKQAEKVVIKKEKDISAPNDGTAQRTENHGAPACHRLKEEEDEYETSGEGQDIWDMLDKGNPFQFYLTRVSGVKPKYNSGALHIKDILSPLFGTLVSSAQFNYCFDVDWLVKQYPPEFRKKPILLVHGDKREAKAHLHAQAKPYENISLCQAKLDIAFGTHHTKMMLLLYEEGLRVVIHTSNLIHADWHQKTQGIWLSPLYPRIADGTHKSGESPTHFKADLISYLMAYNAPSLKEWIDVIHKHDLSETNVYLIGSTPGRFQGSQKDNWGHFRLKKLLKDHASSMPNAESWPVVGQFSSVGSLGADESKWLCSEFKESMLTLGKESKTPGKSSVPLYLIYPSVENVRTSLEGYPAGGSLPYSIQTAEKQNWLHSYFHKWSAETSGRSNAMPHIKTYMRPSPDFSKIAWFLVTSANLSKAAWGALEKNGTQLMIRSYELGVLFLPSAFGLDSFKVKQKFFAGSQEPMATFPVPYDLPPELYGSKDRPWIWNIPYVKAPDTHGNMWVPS
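Here, a 5' biotin and 3' phosphotyrosine-FITC DNA oligonucleotide reports Tdp1 activity: intact substrate bridges AlphaScreen beads, while cleavage leaves a 3' phosphate and drops signal. All incubations at room temperature.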
DT40 TDP1 CPT – growth inhibition of DT40 Tdp1-/-;hTDP1 cells with camptothecin (screen for TDP1 inhibitors); chicken DT40 Tdp1-/-;hTDP1 cells + 20 nM CPT, ATP luminescence, 48 h; Potency, µM (top dose mostly 46.2 µM), without a hit: top-dose activity change, negative = growth inhibition, actives largely listed as inhibitors; 12% of 420,000 active; AID 686979; note: potency is the fitted concentration of half-maximal effect; % is set by controls: 0 for no effect and ±100 for the full control effect; nearly all actives have a fitted effect of over 55% in size
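Chicken DT40 Tdp1-/- cells stably complemented with human TDP1 were seeded at 400 cells/well in medium containing 20 nM camptothecin, exposed to pin-transferred compounds, and grown at 37 °C for at least 48 hr. Viability was read as ATP luminescence.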
The depositor's hits bear a star; ? = inconclusive; . = not tested or not shown; [ ] = another dose, or the depositor's remark. An excerpt weighted towards active compounds, which were near 19% of everything screened. Unless noted, calls come from the whole dose curve; as a rule, active = well fitted curve in the direction sought with a large enough effect; inconclusive = small, poorly fitted or top-dose-only effect, or another doubt; inactive = no such curve, though single readings can be large; an effect the other way counts as inactive or inconclusive.

SMILES | TGFb inhibitor | IL-1B inflam inh | HepG2 viability | DT40 TDP1 no CPT | TDP1 block | DT40 TDP1 CPT
CCN(Cc1ccncc1)Cc1nc(-c2ccc(C(=O)OC)cc2)no1 | 11.8% | 24.1 | -11.7% | 20.6µM* | -11.1% | ?
Cc1cc(C)cc(NC(=O)C2CCCN(S(=O)(=O)c3cccc4nsnc34)C2)c1 (configuration not stated) | -24.3% | . | -18.0% | 16.4µM* | 0.0% | 18.4µM*
O=C(Nc1ccc(Br)cc1)NC1CCCCCCC1 | ? | -90.2* | -0.5% | ? | -4.5%[56.1 µM] | ?
O=C(Nc1ccc(F)c(Cl)c1)C1Cc2ccccc2CN1S(=O)(=O)c1ccc(F)cc1 (configuration not stated) | . | . | -26.3% | ? | 6.1% | ?
COc1ccc(-c2csc(NC(=O)CN3C(=O)NC4(CCCC4)C3=O)n2)cc1OC | 10.3% | -61.7* | 8.4% | -20.3% | -16.2% | -27.1%
CCc1ccc2c(c1)c(N=NC1=NC(=O)CS1)c(O)n2CC | ? | -6.1 | -22.3% | ? | 8.3% | ?
O=C(CNC(=O)c1ccc(S(=O)(=O)N2CCCC2)cc1)N/N=C/c1ccc(Cl)cc1 | 0.6% | -12.9 | -8.0% | ? | -2.8% | ?
Cc1cc(C)c(S(=O)(=O)N2CCCOC2CNC(=O)C(=O)NCCc2c[nH]c3ccccc23)c(C)c1 (configuration not stated) | ? | -15.0 | -35.5% | 14.6µM* | -5.6% | ?
O=C(Cn1c(=O)n(-c2ccc(Cl)cc2)c(=O)c2oc3ccccc3c21)Nc1ccccc1 | -15.9% | . | -14.4% | ? | 5.1% | ?
CCOC(=O)N1CCN(C(=S)NC(=O)c2cccc(OC)c2)CC1 | -1.2% | 3.5 | -19.9% | -3.1% | -2.0% | 6.4%
COc1ccc(-c2c(-c3ccc(O)cc3O)n[nH]c2C(F)(F)F)cc1 | ? | -4.3 | -29.2% | -24.6% | 5.1% | ?
COc1ccc(C(=O)NC2CCN(CC(=O)NCc3ccccc3)CC2)cc1 | 0.2% | -0.7 | -2.9% | -13.4% | . | -7.0%
Cc1c(NC(=O)Nc2ccc(Cl)c(Cl)c2)sc(=S)n1C | ? | -96.7* | -11.4% | ? | . | 25.9µM*
N#CC1=C(N)Oc2c(ccc3ccccc23)C1c1cccs1 (configuration not stated) | ? | 54.7 | -17.5% | 0.631µM* | 5.6% | 0.562µM*
COc1ccc(S(=O)(=O)N(CC(=O)NCc2ccccn2)c2ccc(Cl)cc2)cc1 | ? | -54.0* | -14.2% | ? | 10.4% | ?
COc1ccc(-c2noc(CCC(=O)Nc3cccnc3)n2)cc1 | 19.9% | -2.2 | -2.4% | ? | 6.7% | ?
CCOC(=O)c1sc2ncnc(N3CCN(CC)CC3)c2c1C | 17.6% | 2.4 | 4.5% | ? | -1.2% | 15.3%
O=C(C1CCCN(c2ncnc3c2nc2n3CCCCC2)C1)N1CCCCC1 (configuration not stated) | -1.7% | 35.4 | -11.4% | ? | 3.3% | ?
COc1ccc(OC)c(S(=O)(=O)NCC(c2ccco2)S(=O)(=O)c2ccccc2)c1 (configuration not stated) | -2.6% | -2.2 | -18.1% | -8.4% | -5.2%[0.505 µM] | 12.5%
COc1ccc(NC(=O)C2CCN(C3=NS(=O)(=O)C(c4ccc(C)c(C)c4)=C3C)CC2)cc1OC | 0.9% | . | 2.3% | 11.2% | 7.1% | 11.8%
CC(=O)c1cccc(S(=O)(=O)NC2CC2)c1 | -13.5% | 2.6 | 2.2% | -20.9% | -5.7% | 4.1%
CCOc1cccc2cc(-c3nc4ccc(C(=O)O)cc4[nH]3)c(=O)oc12 | . | . | 3.2% | -23.3% | . | 4.9%
O=[N+]([O-])c1ccc(/C=N/NC(=S)Nc2ccccc2F)o1 | 4.6% | -0.5 | 26.8% | ? | 5.4% | -10.0%
COc1ccc(Br)cc1CNC(=O)c1ccc(-n2c(C)cc3c2CCC(C)C3)cc1 (configuration not stated) | -21.5% | . | -23.5% | 18.4µM* | 2.5% | 23.1µM*
O=C(Nc1ccccc1)c1nc[nH]c1C(=O)NCCN(CCNC(=O)c1[nH]cnc1C(=O)Nc1ccccc1)CCNC(=O)c1[nH]cnc1C(=O)Nc1ccccc1 | 20µM* | -25.8 | -19.1% | 23.1µM* | 1.8% | ?
SMILES | TGFb inhibitor | IL-1B inflam inh | HepG2 viability | DT40 TDP1 no CPT | TDP1 block | DT40 TDP1 CPT
Cn1c(=O)[nH]c(=O)c2c1nc(N1CCCC1)n2CCCSc1nc2ccccc2o1 | -3.2% | 11.6 | -4.4% | ? | 6.2% | 23.1µM*
O=C(Cc1ccc(Br)cc1)N/N=C/c1cccnc1 | -13.2% | ? | 3.9% | -4.7% | 5.1% | -19.1%
C#CCN(C[C@@H]1[C@@H](OC(=O)NCc2ccccc2F)[C@@H](OC(=O)NCc2ccccc2F)CN(C(=O)OC(C)C)N1C(=O)OC(C)C)S(=O)(=O)c1ccc(C)cc1 | 1.1% | -20.3 | -14.8% | 7.31µM* | . | 7.31µM*
COc1ccc(Br)cc1CNC(=O)CCc1cn(Cc2ccc(C)cc2)c2ccccc12 | -23.3% | . | -19.2% | 23.1µM* | 5.1% | ?
COCCN1CCC(CNCc2cn(-c3cc(C)ccc3C)nc2-c2ccccc2)C1 (configuration not stated) | ? | -24.1 | -77.8% | 6.51µM* | -5.1% | ?
CSc1ccc(-c2ccc(C(=O)NCC3CCCO3)c(N3CCC(O)CC3)n2)cc1 (configuration not stated) | . | . | . | -13.0% | . | -3.6%[9.04 µM]
O=C(c1ccc(CS(=O)c2ccccc2Cl)o1)N1CCN(c2ccccc2)CC1 (configuration not stated) | ? | 142.3 | -6.8% | 0.517µM* | 7.0% | 0.82µM*
O=C1c2cccc3cccc(c23)C(=O)N1CC1CCN(CC(O)COCc2ccc3c(c2)OCO3)CC1 (configuration not stated) | ? | -80.7* | -1.6% | ? | 5.5% | ?
COc1cc(-c2cc(C(=O)N3CCN(c4ccccn4)CC3)c3ccccc3n2)cc(OC)c1OC | 4.0% | ? | 4.2% | 23.1µM* | 9.1% | ?
O=C(CN(C(=O)c1csnn1)c1cccc2ccccc12)NCc1ccc(F)cc1 | 19.6% | 2.4 | -5.2% | ? | -0.3% | -28.3%
CC(C)(C)C(=O)NCc1ccc(C(=O)CSc2nnc3n2CCCCC3)s1 | 0.5% | 13.4 | -2.2% | -2.6% | . | -8.3%
